This is a sample that favours compounds with a hit; in the whole collection about 2.4% have one here.
miR122 inh: miR-122 Renilla sensor signal increase in Huh7, primary screen, miR-122 inhibitor project, cell-based, single point, plate reader; Huh7 miR-122 Renilla luciferase sensor, 48 h; neutral wells = 0, positive control = 100; activation (reporter increase), % at 12.5 µM; AID 602342, 2012; hit rate 0.3% among 340,000;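 active = mean replicate activation score at least 90 and every replicate individually at or above 90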;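 also: higher luciferase means less miR-122 activity so hits act as miR-122 inhibitors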
Wnt bcat act: Wnt/beta-catenin pathway activators, primary screen, cell-based, plate reader, single point; hit rate 1.2% among 300,000; activation, % at 9.35 µM; Wnt/beta-catenin reporter cell assay, activator; AID 743398, 2014; in the data active = activation above about 30%, passing the limit was not always enough;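 also: 0% = neutral control wells and 100% = positive control wells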
NSD2 HMT inh: NSD2 histone methyltransferase inhibitors, primary screen, biochemical, AlphaScreen, single concentration, set 2 | inhibition, % at 12.5 µM | AID 743445, 2014 | NSD2 peptide methylation, 120 min | Histone-lysine N-methyltransferase NSD2 (Homo sapiens), O96028 | hit rate 0.54% among 310,000
DYRK1A inh: rat Dyrk1A kinase inhibitors, primary screen, biochemical, single point, plate reader | Dual specificity tyrosine-phosphorylation-regulated kinase 1A (Rattus norvegicus), Q63470 | ADP-Glo luminescence, NFATc1 peptide | inhibition, % at 12.5 µM | hit rate 0.43% among 310,000 | AID 504441, 2011;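 also: plate controls were vehicle with enzyme for no effect and no enzyme for full effect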
INS-1E GSIS act: GLuc luminescence reporter in INS-1E cells, primary screen for activators of glucose-dependent secretion of insulin; INS-1E GLuc reporter insulin secretion, 2-3 h; activation, % at 16.6 µM; hit rate 0.61% among 370,000;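 active = lowest replicate activation of at least 40%, so every replicate reaches that level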;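 also: 0% = median of neutral control wells and 100% = median of IBMX positive control wells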
MITF act: activators of MITF-driven TRPM1 promoter reporter, primary screen, cell-based, SK-MEL-5, luciferase, single point; hit rate 0.75% among 300,000; SK-MEL-5 TRPM1-promoter luciferase, 24 h; % of positive control, neutral wells = 0; activation, % at 12.5 µM; AID 588334, 2011;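 active = mean activation of at least 80% with every replicate also reaching 80%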;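 also: 0% = neutral control wells and 100% = parthenolide positive control wells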
* = called active by the depositor; [ ] = remark or other dose. Rule as the data show it, unless noted: active = inhibition above about 50%; inactive = the rest.

Cc1ccc(C(=O)Cn2cnc3ccccc3c2=O)cc1 was read as miR122 inh -6, Wnt bcat act 27, NSD2 HMT inh 2, DYRK1A inh -5 and MITF act 89*.
For CC(=Nc1ccc(C)c(C)c1)C1=C(O)CSC1=O the results were miR122 inh 5, NSD2 HMT inh 1, DYRK1A inh -1 and MITF act 132*.
O=C1C(=Cc2cccn2-c2ccccc2)C(=O)c2ccccc21 was read as miR122 inh 8, Wnt bcat act 1, NSD2 HMT inh 6, DYRK1A inh -2, INS-1E GSIS act 72* and MITF act 5.
COc1ccc(/C=N/N2CCN(C)CC2)cc1O was read as miR122 inh -3, NSD2 HMT inh 0, DYRK1A inh 3, INS-1E GSIS act 11 and MITF act -3.
Screening Cc1cc(C)c(NN=c2c(=O)c3ccccc3c2=O)c(C)c1 returned miR122 inh -2, Wnt bcat act 21, DYRK1A inh -3 and MITF act 116*.
Screening CCC(=O)Nc1cccc(C(=O)OCC(=O)c2ccccc2Cl)c1 returned miR122 inh 0, NSD2 HMT inh 2, DYRK1A inh 5, INS-1E GSIS act 21 and MITF act 67.
Fc1ccccc1CSc1ccc(-c2ccco2)nn1 was read as Wnt bcat act 11, INS-1E GSIS act -14 and MITF act 95*.
`CCn1c(O)c(/C=C2\C=Nc3ccccc32)sc1=O` gave Wnt bcat act 39*, NSD2 HMT inh 1, DYRK1A inh -2, INS-1E GSIS act 2 and MITF act 58.
For O=C(C[C@H]1C[C@@H]2c3cc(NC(=O)NC4CCCC4)ccc3O[C@@H]2[C@@H](CO)O1)NCc1cccnc1 the results were INS-1E GSIS act -17.
Screening O=C(Cn1c(/C=C/c2ccccc2)nc2ccccc21)Nc1ccc(F)cc1 returned miR122 inh -2, Wnt bcat act 16, NSD2 HMT inh -2, DYRK1A inh 3, INS-1E GSIS act -18 and MITF act 85*.
`Cc1cccc(C(=O)OCC(=O)Nc2ccc3c(c2)OCCO3)c1` gave miR122 inh -5, Wnt bcat act 8, NSD2 HMT inh -1, DYRK1A inh -2, INS-1E GSIS act 0 and MITF act 12.
Screening COc1ccc(-c2cn(CC[C@@H]3CC[C@H](NC(=O)Cc4ccccn4)[C@H](CO)O3)nn2)cc1 returned INS-1E GSIS act -7.
Cn1cnc(S(=O)(=O)N2CC[C@H]3[C@H](CO)Nc4ccc(-c5ccc(F)cc5)cc4[C@H]32)c1 was read as miR122 inh 0[16.7 µM] and INS-1E GSIS act -11.
Screening O=C(Nc1ccc2oc(-c3cccnc3)nc2c1)c1ccc2c(c1)OCCO2 returned Wnt bcat act 4, NSD2 HMT inh 2, DYRK1A inh 1, INS-1E GSIS act 43* and MITF act 1.
c1coc(CNc2nc3ccccc3s2)c1 was read as miR122 inh 12, Wnt bcat act 36*, NSD2 HMT inh 9, INS-1E GSIS act 14 and MITF act 29.
`Cc1ccc(Cn2c(SCC(=O)NCc3ccco3)nc3ccsc3c2=O)cc1` gave miR122 inh 3, DYRK1A inh 2, INS-1E GSIS act -20 and MITF act -2.
`N/C(=N\OC(=O)c1ccco1)c1ccc(Cl)cc1` gave miR122 inh -7, Wnt bcat act 65*, NSD2 HMT inh -2, DYRK1A inh -4, INS-1E GSIS act 3 and MITF act 56.
`O=C(NC1CCCC1)N1CC(=O)N2[C@@H](CO)[C@H](c3ccc(/C=C/c4ccccc4)cc3)[C@@H]2C1` gave INS-1E GSIS act -21.
For O=C(C[C@@H]1CC[C@H]2[C@@H](COC[C@@H](O)CN2Cc2cc(F)ccc2F)O1)N1CCc2ccccc2C1 the results were miR122 inh -2[16.7 µM] and INS-1E GSIS act -10.
